# Where two headings read alike, the source gives them in different places.
# What was measured:
# Details in all cases: read-out: apparent Kd, n = 1
# SLK = test system: SLK
# STK10 = test system: STK10
# TBK1 = test system: TBK1
# [1] = compound concentrations:100 nM and 1000 nM (sheet 'Lestaurtinib' of Supplementary Table 1),run:Lestaurtinib_02601_R1,Plate:MR018
# [2] = compound concentrations:100 nM and 1000 nM (sheet 'Lestaurtinib' of Supplementary Table 1),run:Lestaurtinib_02624_R2,Plate:MR020
# [3] = compound concentrations:100 nM and 1000 nM (sheet 'Lestaurtinib' of Supplementary Table 1),run:Lestaurtinib_02741_R3,Plate:MR023
# [4] = compound concentrations:100 nM and 1000 nM (sheet 'Lestaurtinib' of Supplementary Table 1),run:Lestaurtinib_02748_R2,Plate:MR024
# [5] = compound concentrations:100 nM and 1000 nM (sheet 'Lestaurtinib' of Supplementary Table 1),run:Lestaurtinib_02765_R1,Plate:MR026
# [6] = compound concentrations:100 nM and 1000 nM (sheet 'Lestaurtinib' of Supplementary Table 1),run:Lestaurtinib_02765_R2,Plate:MR026
# [7] = compound concentrations:100 nM and 1000 nM (sheet 'Lestaurtinib' of Supplementary Table 1),run:Lestaurtinib_02766_R2,Plate:MR027
# [8] = compound concentrations:100 nM and 1000 nM (sheet 'Lestaurtinib' of Supplementary Table 1),run:Lestaurtinib_02768_R1,Plate:MR028
# [9] = compound concentrations:100 nM and 1000 nM (sheet 'Lestaurtinib' of Supplementary Table 1),run:Lestaurtinib_02795_R1,Plate:MR022
# [10] = compound concentrations:100 nM and 1000 nM (sheet 'Lestaurtinib' of Supplementary Table 1),run:Lestaurtinib_02795_R2,Plate:MR022
# [11] = compound concentrations:100 nM and 1000 nM (sheet 'Lestaurtinib' of Supplementary Table 1),run:Lestaurtinib_02802_R1,Plate:MR029
# [12] = compound concentrations:100 nM and 1000 nM (sheet 'Lestaurtinib' of Supplementary Table 1),run:Lestaurtinib_03252_R2,Plate:MR032
# [13] = compound concentrations:100 nM and 1000 nM (sheet 'Lestaurtinib' of Supplementary Table 1),run:Lestaurtinib_03260_R1,Plate:MR033
# [14] = compound concentrations:100 nM and 1000 nM (sheet 'Lestaurtinib' of Supplementary Table 1),run:Lestaurtinib_03260_R2,Plate:MR033
# [15] = compound concentrations:100 nM and 1000 nM (sheet 'Lestaurtinib' of Supplementary Table 1),run:Lestaurtinib_02339_R2,Plate:MR001
# [16] = compound concentrations:100 nM and 1000 nM (sheet 'Lestaurtinib' of Supplementary Table 1),run:Lestaurtinib_02364_R3,Plate:MR002
# [17] = compound concentrations:100 nM and 1000 nM (sheet 'Lestaurtinib' of Supplementary Table 1),run:Lestaurtinib_02422_R1,Plate:MR006
# [18] = compound concentrations:100 nM and 1000 nM (sheet 'Lestaurtinib' of Supplementary Table 1),run:Lestaurtinib_02438_R2,Plate:MR008
# [19] = compound concentrations:100 nM and 1000 nM (sheet 'Lestaurtinib' of Supplementary Table 1),run:Lestaurtinib_02443_R1,Plate:MR009
# [20] = compound concentrations:100 nM and 1000 nM (sheet 'Lestaurtinib' of Supplementary Table 1),run:Lestaurtinib_02443_R3,Plate:MR009
substance,measurement,setting,value
Lestaurtinib,potency estimated from few doses,SLK; [1],1760 nM
same,potency estimated from few doses,"SLK; compound concentrations:100 nM and 1000 nM (sheet 'Lestaurtinib' of Supplementary Table 1),run:Lestaurtinib_02601_R3,Plate:MR018",1400 nM
same,potency estimated from few doses,"SLK; compound concentrations:100 nM and 1000 nM (sheet 'Lestaurtinib' of Supplementary Table 1),run:Lestaurtinib_02606_R2,Plate:MR019",1320 nM
same,potency estimated from few doses,"SLK; compound concentrations:100 nM and 1000 nM (sheet 'Lestaurtinib' of Supplementary Table 1),run:Lestaurtinib_02624_R1,Plate:MR020",1810 nM
same,potency estimated from few doses,SLK; [2],1130 nM
same,potency estimated from few doses,SLK; [3],1440 nM
same,potency estimated from few doses,SLK; [4],1330 nM
same,potency estimated from few doses,"SLK; compound concentrations:100 nM and 1000 nM (sheet 'Lestaurtinib' of Supplementary Table 1),run:Lestaurtinib_02752_R3,Plate:MR025",1330 nM
same,potency estimated from few doses,SLK; [5],1320 nM
same,potency estimated from few doses,SLK; [6],1130 nM
same,potency estimated from few doses,SLK; [7],1150 nM
same,potency estimated from few doses,SLK; [8],1300 nM
same,potency estimated from few doses,"SLK; compound concentrations:100 nM and 1000 nM (sheet 'Lestaurtinib' of Supplementary Table 1),run:Lestaurtinib_02768_R2,Plate:MR028",1400 nM
same,potency estimated from few doses,SLK; [9],1610 nM
same,potency estimated from few doses,SLK; [10],1360 nM
same,potency estimated from few doses,"SLK; compound concentrations:100 nM and 1000 nM (sheet 'Lestaurtinib' of Supplementary Table 1),run:Lestaurtinib_02795_R3,Plate:MR022",1530 nM
same,potency estimated from few doses,SLK; [11],1150 nM
same,potency estimated from few doses,"SLK; compound concentrations:100 nM and 1000 nM (sheet 'Lestaurtinib' of Supplementary Table 1),run:Lestaurtinib_02802_R2,Plate:MR029",964 nM
same,potency estimated from few doses,"SLK; compound concentrations:100 nM and 1000 nM (sheet 'Lestaurtinib' of Supplementary Table 1),run:Lestaurtinib_02802_R3,Plate:MR029",1350 nM
same,potency estimated from few doses,"SLK; compound concentrations:100 nM and 1000 nM (sheet 'Lestaurtinib' of Supplementary Table 1),run:Lestaurtinib_03172_R2,Plate:MR031",1460 nM
same,potency estimated from few doses,"SLK; compound concentrations:100 nM and 1000 nM (sheet 'Lestaurtinib' of Supplementary Table 1),run:Lestaurtinib_03172_R3,Plate:MR031",914 nM
same,potency estimated from few doses,"SLK; compound concentrations:100 nM and 1000 nM (sheet 'Lestaurtinib' of Supplementary Table 1),run:Lestaurtinib_03252_R1,Plate:MR032",1350 nM
same,potency estimated from few doses,SLK; [12],1400 nM
same,potency estimated from few doses,SLK; [13],1930 nM
same,potency estimated from few doses,SLK; [14],1930 nM
same,potency estimated from few doses,"SLK; compound concentrations:100 nM and 1000 nM (sheet 'Lestaurtinib' of Supplementary Table 1),run:Lestaurtinib_03260_R3,Plate:MR033",1310 nM
same,potency estimated from few doses,"STK10; compound concentrations:100 nM and 1000 nM (sheet 'Lestaurtinib' of Supplementary Table 1),run:Lestaurtinib_02339_R1,Plate:MR001",179 nM
same,potency estimated from few doses,STK10; [15],158 nM
same,potency estimated from few doses,"STK10; compound concentrations:100 nM and 1000 nM (sheet 'Lestaurtinib' of Supplementary Table 1),run:Lestaurtinib_02339_R3,Plate:MR001",80.5 nM
same,potency estimated from few doses,"STK10; compound concentrations:100 nM and 1000 nM (sheet 'Lestaurtinib' of Supplementary Table 1),run:Lestaurtinib_02364_R2,Plate:MR002",140 nM
same,potency estimated from few doses,STK10; [16],142 nM
same,potency estimated from few doses,"STK10; compound concentrations:100 nM and 1000 nM (sheet 'Lestaurtinib' of Supplementary Table 1),run:Lestaurtinib_02367_R3,Plate:MR003",144 nM
same,potency estimated from few doses,"STK10; compound concentrations:100 nM and 1000 nM (sheet 'Lestaurtinib' of Supplementary Table 1),run:Lestaurtinib_02407_R1,Plate:MR005",113 nM
same,potency estimated from few doses,STK10; [17],162 nM
same,potency estimated from few doses,"STK10; compound concentrations:100 nM and 1000 nM (sheet 'Lestaurtinib' of Supplementary Table 1),run:Lestaurtinib_02422_R2,Plate:MR006",47 nM
same,potency estimated from few doses,"STK10; compound concentrations:100 nM and 1000 nM (sheet 'Lestaurtinib' of Supplementary Table 1),run:Lestaurtinib_02437_R1,Plate:MR007",142 nM
same,potency estimated from few doses,"STK10; compound concentrations:100 nM and 1000 nM (sheet 'Lestaurtinib' of Supplementary Table 1),run:Lestaurtinib_02437_R3,Plate:MR007",18.2 nM
same,potency estimated from few doses,STK10; [18],137 nM
same,potency estimated from few doses,STK10; [19],141 nM
same,potency estimated from few doses,STK10; [20],154 nM
same,potency estimated from few doses,"STK10; compound concentrations:100 nM and 1000 nM (sheet 'Lestaurtinib' of Supplementary Table 1),run:Lestaurtinib_02473_R2,Plate:MR010",140 nM
same,potency estimated from few doses,"STK10; compound concentrations:100 nM and 1000 nM (sheet 'Lestaurtinib' of Supplementary Table 1),run:Lestaurtinib_02482_R1,Plate:MR011",131 nM
same,potency estimated from few doses,"STK10; compound concentrations:100 nM and 1000 nM (sheet 'Lestaurtinib' of Supplementary Table 1),run:Lestaurtinib_02482_R2,Plate:MR011",157 nM
same,potency estimated from few doses,"STK10; compound concentrations:100 nM and 1000 nM (sheet 'Lestaurtinib' of Supplementary Table 1),run:Lestaurtinib_02482_R3,Plate:MR011",136 nM
same,potency estimated from few doses,"STK10; compound concentrations:100 nM and 1000 nM (sheet 'Lestaurtinib' of Supplementary Table 1),run:Lestaurtinib_02487_R3,Plate:MR012",163 nM
same,potency estimated from few doses,"STK10; compound concentrations:100 nM and 1000 nM (sheet 'Lestaurtinib' of Supplementary Table 1),run:Lestaurtinib_02566_R2,Plate:MR014",144 nM
same,potency estimated from few doses,"STK10; compound concentrations:100 nM and 1000 nM (sheet 'Lestaurtinib' of Supplementary Table 1),run:Lestaurtinib_02566_R3,Plate:MR014",135 nM
same,potency estimated from few doses,"STK10; compound concentrations:100 nM and 1000 nM (sheet 'Lestaurtinib' of Supplementary Table 1),run:Lestaurtinib_02572_R3,Plate:MR015",157 nM
same,potency estimated from few doses,"STK10; compound concentrations:100 nM and 1000 nM (sheet 'Lestaurtinib' of Supplementary Table 1),run:Lestaurtinib_02577_R3,Plate:MR016",181 nM
same,potency estimated from few doses,"STK10; compound concentrations:100 nM and 1000 nM (sheet 'Lestaurtinib' of Supplementary Table 1),run:Lestaurtinib_02584_R3,Plate:MR017",179 nM
same,potency estimated from few doses,STK10; [1],137 nM
same,potency estimated from few doses,"STK10; compound concentrations:100 nM and 1000 nM (sheet 'Lestaurtinib' of Supplementary Table 1),run:Lestaurtinib_02601_R2,Plate:MR018",167 nM
same,potency estimated from few doses,"STK10; compound concentrations:100 nM and 1000 nM (sheet 'Lestaurtinib' of Supplementary Table 1),run:Lestaurtinib_02606_R1,Plate:MR019",135 nM
same,potency estimated from few doses,"STK10; compound concentrations:100 nM and 1000 nM (sheet 'Lestaurtinib' of Supplementary Table 1),run:Lestaurtinib_02606_R3,Plate:MR019",144 nM
same,potency estimated from few doses,STK10; [2],137 nM
same,potency estimated from few doses,"STK10; compound concentrations:100 nM and 1000 nM (sheet 'Lestaurtinib' of Supplementary Table 1),run:Lestaurtinib_02624_R3,Plate:MR020",115 nM
same,potency estimated from few doses,"STK10; compound concentrations:100 nM and 1000 nM (sheet 'Lestaurtinib' of Supplementary Table 1),run:Lestaurtinib_02724_R2,Plate:MR021",121 nM
same,potency estimated from few doses,"STK10; compound concentrations:100 nM and 1000 nM (sheet 'Lestaurtinib' of Supplementary Table 1),run:Lestaurtinib_02741_R2,Plate:MR023",134 nM
same,potency estimated from few doses,STK10; [3],140 nM
same,potency estimated from few doses,"STK10; compound concentrations:100 nM and 1000 nM (sheet 'Lestaurtinib' of Supplementary Table 1),run:Lestaurtinib_02748_R1,Plate:MR024",157 nM
same,potency estimated from few doses,STK10; [4],153 nM
same,potency estimated from few doses,"STK10; compound concentrations:100 nM and 1000 nM (sheet 'Lestaurtinib' of Supplementary Table 1),run:Lestaurtinib_02748_R3,Plate:MR024",115 nM
same,potency estimated from few doses,"STK10; compound concentrations:100 nM and 1000 nM (sheet 'Lestaurtinib' of Supplementary Table 1),run:Lestaurtinib_02752_R1,Plate:MR025",124 nM
same,potency estimated from few doses,"STK10; compound concentrations:100 nM and 1000 nM (sheet 'Lestaurtinib' of Supplementary Table 1),run:Lestaurtinib_02752_R2,Plate:MR025",141 nM
same,potency estimated from few doses,STK10; [5],97 nM
same,potency estimated from few doses,STK10; [6],132 nM
same,potency estimated from few doses,STK10; [7],93.1 nM
same,potency estimated from few doses,"STK10; compound concentrations:100 nM and 1000 nM (sheet 'Lestaurtinib' of Supplementary Table 1),run:Lestaurtinib_02766_R3,Plate:MR027",137 nM
same,potency estimated from few doses,STK10; [8],115 nM
same,potency estimated from few doses,"STK10; compound concentrations:100 nM and 1000 nM (sheet 'Lestaurtinib' of Supplementary Table 1),run:Lestaurtinib_02768_R3,Plate:MR028",133 nM
same,potency estimated from few doses,STK10; [9],134 nM
same,potency estimated from few doses,STK10; [10],130 nM
same,potency estimated from few doses,STK10; [11],113 nM
same,potency estimated from few doses,"STK10; compound concentrations:100 nM and 1000 nM (sheet 'Lestaurtinib' of Supplementary Table 1),run:Lestaurtinib_02896_R2,Plate:MR030",142 nM
same,potency estimated from few doses,STK10; [12],74.5 nM
same,potency estimated from few doses,STK10; [13],228 nM
same,potency estimated from few doses,STK10; [14],211 nM
same,potency estimated from few doses,TBK1; [15],822 nM
same,potency estimated from few doses,TBK1; [16],1610 nM
same,potency estimated from few doses,"TBK1; compound concentrations:100 nM and 1000 nM (sheet 'Lestaurtinib' of Supplementary Table 1),run:Lestaurtinib_02381_R1,Plate:MR004",1350 nM
same,potency estimated from few doses,"TBK1; compound concentrations:100 nM and 1000 nM (sheet 'Lestaurtinib' of Supplementary Table 1),run:Lestaurtinib_02381_R2,Plate:MR004",1600 nM
same,potency estimated from few doses,"TBK1; compound concentrations:100 nM and 1000 nM (sheet 'Lestaurtinib' of Supplementary Table 1),run:Lestaurtinib_02407_R3,Plate:MR005",1330 nM
same,potency estimated from few doses,TBK1; [17],703 nM
same,potency estimated from few doses,TBK1; [18],1320 nM
same,potency estimated from few doses,TBK1; [19],1620 nM
same,potency estimated from few doses,TBK1; [20],884 nM
